In PubChem BioAssay:
Inconclusive results are not listed. Activity calls are given as the source filed them.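 The calls were made as follows, unless noted: active = differentiation response of at least 50%, scaled between solvent and reference control, from cells with both markers; inactive = the rest.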

How the values were obtained:
[1] = rapamycin-like changes in RPL19A-GFP expression – cell-based, S. cerevisiae, multiplex flow cytometry, primary screen (AID 1862; in the data active = percent of DMSO control GFP below about 86%;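 also: lower values mimic rapamycin by blocking the RPL19A rise seen in DMSO cells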); conditions: S. cerevisiae RPL19A-GFP strain, flow cytometry fluorescence, 3 h; at 10 µM; stronger effect = lower value
[2] = TOR pathway GLN3 branch reporter MEP2-GFP changes – S. cerevisiae, multiplex flow cytometry, primary screen (AID 1867;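 active = GFP response, as percent of the DMSO control, above the screen-wide mean plus 3 SD, about 139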;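 also: median GFP channel fluorescence of barcode-gated MEP2-GFP cells measured by flow cytometry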); conditions: S. cerevisiae MEP2-GFP strain, 3 h, at 10 µM, stronger effect = higher value, 100% means same as DMSO wells
[3] = TOR pathway RTG branch CIT2 reporter changes – S. cerevisiae, GFP fusion, multiplex flow cytometry, primary screen (AID 1870;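 active = percent response above a set limit, the screen-wide mean plus 3 SD, cut at about 130% in these data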;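 also: barcoded CIT2-GFP strain pooled with four other GFP strains with rapamycin as positive control; median GFP fluorescence per well over plate mean of DMSO wells so 100% = DMSO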); conditions: S. cerevisiae CIT2-GFP expression, 3 h, at 10 µM, stronger effect = higher value
[4] = TOR pathway LAP4-GFP level changes – S. cerevisiae, multiplex flow cytometry, primary screen (AID 1873;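 active = GFP signal, as percent of the solvent control, above the screen mean plus 3 SD, about 149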); conditions: S. cerevisiae LAP4-GFP expression, 3 h, at 10 µM, stronger effect = higher value
[5] = yeast AGP1-GFP level changes, GLN3 branch – cell-based, multiplex flow cytometry, S. cerevisiae, primary screen (AID 1887;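 active = GFP signal above the screen-wide mean plus 3 SD, that is over about 124.5% of the solvent control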;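 also: AGP1-GFP fusion strain of S. cerevisiae within a five-strain barcoded multiplex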); conditions: 3 h, at 10 µM, stronger effect = higher value
[6] = reduced mouse 2C T cell binding to pMHC/ICAM-1 vesicles – MLPCN validation set, flow cytometry, LFA-1/ICAM-1 modulator project, pilot screen (AID 2523;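 active = response below a set limit, under 55% cells CD8-positive and vesicle-bound, and CD8 cells' 90th-percentile brightness under 279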;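 as to vesicle binding response: mean PE anti-B7-1 fluorescence of CD8+ cells relative to row control; 100% = QL9-loaded vesicles with DMSO vehicle in the same plate row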); conditions: 2C mouse CD8+ T cells, at 7 µM, stronger effect = lower value; double positive events: measured here: CD8+/vesicle+ event percentage
[7] = biological target: Integrin beta-1 (Homo sapiens) + Integrin alpha-4 (Homo sapiens) (UniProt P13612+P05556); test: alpha4beta1 integrin LIBS antibody binding reduction – U937 cells, HUTS-21 mAb, flow cytometry, validation set, VLA-4 allosteric modulator project, pilot screen (AID 2674;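 active = inhibition above 50%, about 3 SD of the validation set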;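 also: antibody binding induced by the VLA-4 ligand LDV present at three times its Kd; 0% = LDV ligand with antibody and no compound and 100% = antibody without LDV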); conditions: HUTS-21 LIBS mAb binding, at 6.7 µM, stronger effect = higher value, binding induced by LDV ligand
Integrin beta-1 (Homo sapiens) + Integrin alpha-4 (Homo sapiens), sequence (P05556 whole entry, looked up): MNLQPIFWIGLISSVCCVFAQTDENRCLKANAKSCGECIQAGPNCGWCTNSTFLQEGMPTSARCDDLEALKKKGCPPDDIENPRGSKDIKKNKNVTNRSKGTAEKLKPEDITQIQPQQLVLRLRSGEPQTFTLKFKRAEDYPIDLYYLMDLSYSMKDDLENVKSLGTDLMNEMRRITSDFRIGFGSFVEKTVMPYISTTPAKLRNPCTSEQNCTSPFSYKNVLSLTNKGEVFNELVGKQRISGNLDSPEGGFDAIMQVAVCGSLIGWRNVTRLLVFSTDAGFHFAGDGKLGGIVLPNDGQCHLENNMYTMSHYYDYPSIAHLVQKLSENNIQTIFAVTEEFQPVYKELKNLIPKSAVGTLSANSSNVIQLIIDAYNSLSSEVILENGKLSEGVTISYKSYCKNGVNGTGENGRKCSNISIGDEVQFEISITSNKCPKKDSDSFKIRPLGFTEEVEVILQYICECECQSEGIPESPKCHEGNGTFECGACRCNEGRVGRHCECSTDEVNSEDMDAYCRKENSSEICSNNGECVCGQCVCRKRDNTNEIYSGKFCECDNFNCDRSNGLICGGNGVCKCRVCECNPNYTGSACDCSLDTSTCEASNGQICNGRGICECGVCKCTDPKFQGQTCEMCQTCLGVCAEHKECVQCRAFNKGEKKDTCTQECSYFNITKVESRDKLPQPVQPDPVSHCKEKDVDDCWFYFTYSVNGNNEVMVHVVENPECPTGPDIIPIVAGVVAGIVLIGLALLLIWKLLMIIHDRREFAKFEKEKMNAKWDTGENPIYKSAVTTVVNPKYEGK
Integrin beta-1 (Homo sapiens) + Integrin alpha-4 (Homo sapiens), sequence (P13612 whole entry, looked up): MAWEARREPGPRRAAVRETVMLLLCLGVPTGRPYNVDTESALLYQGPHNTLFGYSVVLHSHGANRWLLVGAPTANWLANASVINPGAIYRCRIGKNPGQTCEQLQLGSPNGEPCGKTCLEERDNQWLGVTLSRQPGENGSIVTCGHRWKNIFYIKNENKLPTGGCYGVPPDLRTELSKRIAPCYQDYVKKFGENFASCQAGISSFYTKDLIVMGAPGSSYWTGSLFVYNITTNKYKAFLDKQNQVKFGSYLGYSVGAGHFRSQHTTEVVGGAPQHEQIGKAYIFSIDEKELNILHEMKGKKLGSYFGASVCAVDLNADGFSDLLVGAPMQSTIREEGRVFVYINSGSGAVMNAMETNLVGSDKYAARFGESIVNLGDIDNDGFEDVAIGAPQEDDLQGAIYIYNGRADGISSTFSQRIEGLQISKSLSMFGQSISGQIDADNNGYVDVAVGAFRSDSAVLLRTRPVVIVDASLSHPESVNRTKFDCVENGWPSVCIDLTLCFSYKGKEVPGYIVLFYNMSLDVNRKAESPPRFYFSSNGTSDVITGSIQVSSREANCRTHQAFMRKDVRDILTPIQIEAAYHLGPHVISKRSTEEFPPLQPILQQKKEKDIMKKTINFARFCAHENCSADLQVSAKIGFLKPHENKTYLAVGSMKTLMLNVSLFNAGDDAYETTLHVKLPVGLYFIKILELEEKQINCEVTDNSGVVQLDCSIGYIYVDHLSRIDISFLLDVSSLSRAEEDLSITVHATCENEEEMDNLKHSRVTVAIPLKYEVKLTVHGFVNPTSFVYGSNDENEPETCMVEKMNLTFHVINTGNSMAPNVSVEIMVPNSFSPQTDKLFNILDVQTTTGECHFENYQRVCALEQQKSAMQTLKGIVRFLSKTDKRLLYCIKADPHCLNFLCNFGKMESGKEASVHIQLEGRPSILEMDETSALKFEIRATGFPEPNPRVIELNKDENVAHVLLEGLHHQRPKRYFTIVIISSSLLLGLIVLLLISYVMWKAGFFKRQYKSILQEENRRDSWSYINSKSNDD

[8] = biological target: Beta-adrenergic receptor kinase 1 (Homo sapiens) (UniProt P25098); test: GRK2 binders displacing RNA aptamer, biochemical, validation, human GRK2, bead flow cytometry (AID 488806;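 active = aptamer binding inhibition above 30%, about 3 SD of noise from non-fluorescent compounds; inactive = inhibition at or below 30%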); conditions: bead-bound GRK2, FAM-aptamer displacement, at 10 µM, stronger effect = higher value
Beta-adrenergic receptor kinase 1 (Homo sapiens), sequence (P25098 whole entry, looked up): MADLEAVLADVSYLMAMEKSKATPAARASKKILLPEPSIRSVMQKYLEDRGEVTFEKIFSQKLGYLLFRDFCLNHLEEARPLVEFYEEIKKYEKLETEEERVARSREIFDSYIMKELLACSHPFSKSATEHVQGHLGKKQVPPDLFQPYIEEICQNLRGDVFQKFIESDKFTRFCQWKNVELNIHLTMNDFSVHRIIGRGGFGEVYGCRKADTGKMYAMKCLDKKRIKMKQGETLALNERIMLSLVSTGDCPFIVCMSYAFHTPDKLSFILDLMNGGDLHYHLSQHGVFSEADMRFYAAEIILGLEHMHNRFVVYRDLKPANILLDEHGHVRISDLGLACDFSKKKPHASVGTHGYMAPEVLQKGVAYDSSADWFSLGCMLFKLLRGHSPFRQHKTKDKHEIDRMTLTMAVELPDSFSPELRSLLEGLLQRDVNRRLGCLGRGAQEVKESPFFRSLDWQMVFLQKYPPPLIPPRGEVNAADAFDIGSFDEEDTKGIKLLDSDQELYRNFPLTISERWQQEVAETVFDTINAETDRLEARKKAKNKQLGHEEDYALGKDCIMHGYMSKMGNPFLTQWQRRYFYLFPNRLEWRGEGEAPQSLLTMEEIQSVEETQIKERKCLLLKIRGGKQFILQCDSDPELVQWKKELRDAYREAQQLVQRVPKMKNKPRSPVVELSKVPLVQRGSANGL

[9] = biological target: Beta-2 adrenergic receptor (Homo sapiens) (UniProt P07550); test: agonist-induced loss of surface beta2AR – cell-based, FAP fluorogen, flow cytometry, validation set, pilot screen (AID 504459;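 active = percent response above 42, roughly 3 SD of non-fluorescent test compounds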;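 also: agonist-driven loss of surface beta2AR via internalization measured by FAP dye flow cytometry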); conditions: Am2.2-beta2AR cells, at 10 µM, stronger effect = higher value
Beta-2 adrenergic receptor (Homo sapiens), sequence (P07550 whole entry, looked up): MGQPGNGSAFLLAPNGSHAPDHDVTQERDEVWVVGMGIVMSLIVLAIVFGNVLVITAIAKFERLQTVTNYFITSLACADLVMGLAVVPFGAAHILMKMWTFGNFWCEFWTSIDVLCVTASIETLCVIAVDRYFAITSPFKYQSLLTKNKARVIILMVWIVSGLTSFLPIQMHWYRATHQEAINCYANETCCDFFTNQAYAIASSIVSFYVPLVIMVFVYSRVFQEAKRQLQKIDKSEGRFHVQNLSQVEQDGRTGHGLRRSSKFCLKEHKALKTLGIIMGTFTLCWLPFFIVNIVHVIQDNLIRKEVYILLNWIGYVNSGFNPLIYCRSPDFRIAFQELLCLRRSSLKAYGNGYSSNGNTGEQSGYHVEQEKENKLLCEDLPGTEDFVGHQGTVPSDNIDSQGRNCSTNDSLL

[10] = biological target: AP-2 complex subunit beta (Homo sapiens) (UniProt P63010); test: beta-arrestin/AP2 interaction blockers – biochemical, validation set, GST-AP2 beads, flow cytometry, pilot screen (AID 504541;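 active = inhibition above 54%, about 3 SD of non-fluorescent compounds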;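 also: AP2 carries R879A mutation and is captured from E. coli lysate; bead-bound FITC arrestin peptide fluorescence measuring arrestin peptide binding to AP2; 0% = DMSO wells and 100% = excess unlabeled arrestin peptide control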); conditions: FITC arrestin peptide, at 10 µM, stronger effect = higher value, AP2 beta2 appendage fragment, R879A mutant
AP-2 complex subunit beta (Homo sapiens), sequence (P63010 whole entry, looked up, the tested form may be a part, one chain of several): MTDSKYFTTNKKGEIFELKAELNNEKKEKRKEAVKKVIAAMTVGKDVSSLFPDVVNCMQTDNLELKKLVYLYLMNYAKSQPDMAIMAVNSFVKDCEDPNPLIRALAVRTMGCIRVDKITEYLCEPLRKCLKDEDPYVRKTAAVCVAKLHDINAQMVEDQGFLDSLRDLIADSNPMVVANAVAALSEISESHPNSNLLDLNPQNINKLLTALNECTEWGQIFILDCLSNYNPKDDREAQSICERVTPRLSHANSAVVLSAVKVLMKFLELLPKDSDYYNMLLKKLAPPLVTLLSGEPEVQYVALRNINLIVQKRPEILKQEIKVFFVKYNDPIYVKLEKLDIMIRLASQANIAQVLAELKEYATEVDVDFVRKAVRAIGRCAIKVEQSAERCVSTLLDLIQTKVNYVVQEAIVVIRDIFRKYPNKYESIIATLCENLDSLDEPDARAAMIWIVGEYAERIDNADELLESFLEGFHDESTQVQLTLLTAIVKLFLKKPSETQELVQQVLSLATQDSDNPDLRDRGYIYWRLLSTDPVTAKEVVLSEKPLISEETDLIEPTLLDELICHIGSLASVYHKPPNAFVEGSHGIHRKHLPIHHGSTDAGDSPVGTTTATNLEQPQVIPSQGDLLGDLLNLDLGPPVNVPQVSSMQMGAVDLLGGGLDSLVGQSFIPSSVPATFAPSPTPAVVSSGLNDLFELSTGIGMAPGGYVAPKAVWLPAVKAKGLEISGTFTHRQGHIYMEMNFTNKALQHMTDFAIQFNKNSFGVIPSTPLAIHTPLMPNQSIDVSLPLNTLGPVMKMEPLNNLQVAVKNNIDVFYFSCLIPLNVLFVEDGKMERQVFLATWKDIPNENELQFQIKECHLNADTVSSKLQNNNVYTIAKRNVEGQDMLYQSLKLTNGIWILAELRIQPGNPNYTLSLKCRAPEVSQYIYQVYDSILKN

[11] = cytosolic pH regulators acting via V-ATPase – S. cerevisiae, pHLuorin, HTS validation (AID 504600; in the data active = response above about 15%;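 also: plate controls were DMSO for no effect and reference compound for full effect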); conditions: V-ATPase proton transport, at 10 µM, stronger effect = higher value
[12] = tested on: anti-desmoglein-3 scFv antibody binding to human DSG3; test: blockers of pathogenic pemphigus antibody–desmoglein-3 binding – biochemical, validation compound set, bead-based, flow cytometry, pilot screen (AID 588368;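 active = binding below the plate cutoff, the plate median minus 3 SD, with a reading above zero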;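 also: signal is the median channel fluorescence of bead-bound GFP antibody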); conditions: Protein G beads, DSG3-Fc, scFv-GFP binding, at 10 µM, stronger effect = lower value
[13] = Nile Red efflux blockade in pump-expressing yeast – validation compound set, multiplex, phenotypic, pilot screen (AID 588506;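 active = efflux inhibition above 0.42, the validation set average plus 4 SD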;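 also: Nile Red retained in cells so higher fluorescence means more efflux inhibition; 0 = negative control wells and 1 = enniatin B 25 µM full block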); conditions: S. cerevisiae pump-expressing triplex, Nile Red efflux flow cytometry; at 10 µM; stronger effect = higher value; the pumps come from Candida albicans
[14] = biological target: ATP-binding cassette sub-family B member 6 (Homo sapiens) (UniProt Q9NP58); test: blockers of ABCB6-driven porphyrin uptake – K562-ABCB6 cells, flow cytometry, validation set, pilot screen (AID 588550;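 active = inhibition above the screen-wide mean plus 3 SD, about 51%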;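 also: 0% = DMSO wells and 100% = benzethonium chloride 70 µM positive control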); conditions: K562-ABCB6 porphyrin accumulation, 1 h, at 10 µM, stronger effect = higher value
ATP-binding cassette sub-family B member 6 (Homo sapiens), sequence (Q9NP58 whole entry, looked up): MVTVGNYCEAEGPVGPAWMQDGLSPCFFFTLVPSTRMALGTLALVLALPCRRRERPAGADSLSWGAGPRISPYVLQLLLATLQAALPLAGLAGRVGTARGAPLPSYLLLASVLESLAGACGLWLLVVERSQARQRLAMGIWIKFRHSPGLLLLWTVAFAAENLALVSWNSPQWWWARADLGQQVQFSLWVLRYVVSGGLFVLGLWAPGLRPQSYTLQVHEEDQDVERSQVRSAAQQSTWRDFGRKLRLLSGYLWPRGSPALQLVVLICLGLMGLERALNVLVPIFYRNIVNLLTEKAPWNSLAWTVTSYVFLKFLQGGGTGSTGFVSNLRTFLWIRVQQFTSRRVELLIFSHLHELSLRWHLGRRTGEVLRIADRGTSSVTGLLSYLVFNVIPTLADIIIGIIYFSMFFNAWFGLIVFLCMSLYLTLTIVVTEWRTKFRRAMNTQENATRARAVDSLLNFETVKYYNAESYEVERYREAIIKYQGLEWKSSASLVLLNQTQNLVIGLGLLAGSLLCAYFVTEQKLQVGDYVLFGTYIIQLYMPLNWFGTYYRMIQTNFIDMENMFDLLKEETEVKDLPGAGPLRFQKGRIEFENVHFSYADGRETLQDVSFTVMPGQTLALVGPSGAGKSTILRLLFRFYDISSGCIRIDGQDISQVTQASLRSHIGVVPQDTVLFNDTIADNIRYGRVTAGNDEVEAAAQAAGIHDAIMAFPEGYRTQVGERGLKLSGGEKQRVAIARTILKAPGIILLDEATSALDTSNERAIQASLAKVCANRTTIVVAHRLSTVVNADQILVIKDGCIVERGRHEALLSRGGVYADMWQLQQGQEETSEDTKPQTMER

[15] = AML differentiation inducers, ER-HoxA9 marrow cells – cell-based, GFP/MAC1 double positive, flow cytometry, validation set, primary screen (AID 588685); conditions: stronger effect = higher value, normalized: vehicle 0, fulvestrant 100;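 also: compound exposure lasts four days before antibody staining and flow analysis; 0% = DMSO wells and 100% = 5 µM fulvestrant positive control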
[16] = calorie-restriction mimetic ROS inhibitors, yeast – validation compound set, pilot screen (AID 2706;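 active = superoxide response below 65% of plate, a cut near 3 SD across the whole screen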;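 also: yeast exposed to compound for one week at 30 degrees C before staining; 100% = mean of all compound wells on the same plate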); conditions: S. cerevisiae aging, superoxide DHE fluorescence; at 10 µM, stronger effect = lower value

Compound	percent of DMSO control GFP [1]	GFP response vs DMSO [2]	percent response of DMSO control [3]	GFP response vs DMSO [4]	GFP response, % of DMSO [5]	double positive events [6] [%]	vesicle binding response [6]	inhibition [7]	aptamer binding inhibition [8]	response [9]	inhibition [10]	response [11]	binding (% of control) [12]	efflux inhibition (fraction of control) [13]	inhibition [14]	differentiation response [15]	superoxide response (% of plate) [16]
CCOC(=O)[C@H](CCc1ccccc1)N[C@@H](C)C(=O)N1CCC[C@H]1C(=O)O	102% (inactive)	98.3% (inactive)	93.1% (inactive)	98.6% (inactive)	96.4% (inactive)	64.3	171% (inactive)	-5.64% (inactive)	13% (inactive)	-2.62% (inactive)	61% (active)	-5.12% (inactive)	95.3% (inactive)	0.46 (active)	3% (inactive)	25.7% (inactive)	–
CCOc1ccccc1OCCOc1ccc(F)cc1	101% (inactive)	98.3% (inactive)	100% (inactive)	88.1% (inactive)	91.1% (inactive)	63.4	193% (inactive)	-30.5% (inactive)	0% (inactive)	7.79% (inactive)	0.71% (inactive)	-0.31% (inactive)	104% (inactive)	0.24 (inactive)	1% (inactive)	12% (inactive)	–
OCCN1CCN(CCCN2c3ccccc3Sc3ccc(Cl)cc32)CC1	104% (inactive)	104% (inactive)	100% (inactive)	112% (inactive)	121% (inactive)	64.3	268% (inactive)	68.7% (active)	-10% (inactive)	–	29.9% (inactive)	5.46% (inactive)	115% (inactive)	0.71 (active)	-3% (inactive)	-11.9% (inactive)	111% (inactive)
COc1ccc(C=NCC2COc3ccccc3O2)cc1OC (stereo not given)	103% (inactive)	101% (inactive)	98.8% (inactive)	90.3% (inactive)	95.5% (inactive)	62.8	187% (inactive)	0.69% (inactive)	-1% (inactive)	–	17.1% (inactive)	-2.12% (inactive)	107% (inactive)	0.63 (active)	10% (inactive)	-5.05% (inactive)	104% (inactive)
Cn1c(=O)[nH]c(=O)c2c1ncn2CCN1CCOCC1	103% (inactive)	98.3% (inactive)	96.6% (inactive)	82.2% (inactive)	97.3% (inactive)	63.6	288% (inactive)	-3.57% (inactive)	-4% (inactive)	-4.41% (inactive)	-3.3% (inactive)	0.49% (inactive)	102% (inactive)	0.08 (inactive)	16% (inactive)	62.8% (active)	–
C#CCN1C(=O)C(O)(CC(=O)c2ccc(OC)c(OC)c2)c2ccccc21 (stereo not given)	102% (inactive)	103% (inactive)	93.1% (inactive)	98% (inactive)	97.6% (inactive)	64.1	315% (inactive)	11% (inactive)	1% (inactive)	-2.19% (inactive)	-2.48% (inactive)	-1.43% (inactive)	104% (inactive)	0.11 (inactive)	-4% (inactive)	12.9% (inactive)	–
COc1cccc(C2CCCN2Cc2nc(CCC(C)C)no2)c1 (stereo not given)	101% (inactive)	116% (inactive)	103% (inactive)	109% (inactive)	101% (inactive)	54.6	135% (inactive)	-9.57% (inactive)	0% (inactive)	–	5.57% (inactive)	3.31% (inactive)	104% (inactive)	0.25 (inactive)	8% (inactive)	4.64% (inactive)	102% (inactive)
Oc1c(Cl)cc(Cl)c(Cl)c1Cc1c(O)c(Cl)cc(Cl)c1Cl	107% (inactive)	113% (inactive)	108% (inactive)	96.8% (inactive)	93.1% (inactive)	51.2	24.1% (active)	7.43% (inactive)	-1% (inactive)	–	–	0.14% (inactive)	105% (inactive)	0.19 (inactive)	8% (inactive)	0.82% (inactive)	79.3% (inactive)
CCOC(=O)Nc1ccc2c(c1)N(C(=O)CCN1CCOCC1)c1ccccc1S2	107% (inactive)	102% (inactive)	109% (inactive)	92.3% (inactive)	109% (inactive)	48.8	120% (inactive)	-8.64% (inactive)	0% (inactive)	–	9.79% (inactive)	-2.72% (inactive)	97.3% (inactive)	-0.43 (inactive)	8% (inactive)	-8.27% (inactive)	106% (inactive)
CCOc1ccc(CCn2c(-c3ccco3)nc3ccccc3c2=O)cc1OCC	100% (inactive)	106% (inactive)	94.2% (inactive)	92.7% (inactive)	92.6% (inactive)	62.6	258% (inactive)	-18.1% (inactive)	1% (inactive)	2.8% (inactive)	3.57% (inactive)	-0.47% (inactive)	91.2% (inactive)	0.27 (inactive)	20% (inactive)	0.24% (inactive)	–
Cc1oc2cc(O)ccc2c(=O)c1Oc1ccccc1Br	96.9% (inactive)	108% (inactive)	93% (inactive)	102% (inactive)	98.1% (inactive)	54.8	172% (inactive)	-12.4% (inactive)	6% (inactive)	–	4.89% (inactive)	1.47% (inactive)	102% (inactive)	-0.31 (inactive)	9% (inactive)	-13.1% (inactive)	101% (inactive)
OC[C@H]1O[C@@H](n2cnc3c(NC4CCCC4)ncnc32)[C@H](O)[C@@H]1O	96.8% (inactive)	98.9% (inactive)	98.8% (inactive)	99.4% (inactive)	98.4% (inactive)	52.6	139% (inactive)	6.29% (inactive)	4% (inactive)	–	7.18% (inactive)	-1.41% (inactive)	104% (inactive)	0.18 (inactive)	2% (inactive)	-8.27% (inactive)	102% (inactive)
CC(=O)O[C@]1(C(C)=O)CC[C@H]2[C@@H]3C=C(Cl)C4=CC(=O)CC[C@]4(C)[C@H]3CC[C@@]21C	99.3% (inactive)	89.7% (inactive)	102% (inactive)	84.3% (inactive)	97.2% (inactive)	48.7	201% (inactive)	-20.8% (inactive)	-1% (inactive)	–	-12.8% (inactive)	-0.6% (inactive)	105% (inactive)	-0.12 (inactive)	9% (inactive)	-9.89% (inactive)	108% (inactive)
CNC[C@H](O)c1ccc(O)c(O)c1	107% (inactive)	95.9% (inactive)	107% (inactive)	97.4% (inactive)	103% (inactive)	43.9	162% (inactive)	-25.4% (inactive)	–	–	2.4% (inactive)	2.95% (inactive)	103% (inactive)	-0.24 (inactive)	9% (inactive)	-8.27% (inactive)	108% (inactive)
O=C(Nc1ccc(Oc2c(F)c(F)c(F)c(F)c2F)cc1)OC1CCN2Cc3ccccc3N=C12 (stereo not given)	107% (inactive)	105% (inactive)	97.9% (inactive)	98.4% (inactive)	96.4% (inactive)	53.8	123% (inactive)	-184% (inactive)	0% (inactive)	–	–	-2.8% (inactive)	98.8% (inactive)	1.47 (active)	1% (inactive)	70.8% (active)	85.7% (inactive)
C[C@]12CC[C@@H]3c4cc(O)c(O)cc4CC[C@H]3[C@@H]1CC[C@@H]2O	98.8% (inactive)	98.3% (inactive)	95.4% (inactive)	81.5% (inactive)	90% (inactive)	65.9	236% (inactive)	16.1% (inactive)	3% (inactive)	0.11% (inactive)	2.25% (inactive)	-0.25% (inactive)	96.1% (inactive)	0.49 (active)	5% (inactive)	8.06% (inactive)	–
Cc1ccc(CSCC(=O)NCCCN2CCOCC2)cc1	100% (inactive)	96.2% (inactive)	95.4% (inactive)	92.7% (inactive)	96.4% (inactive)	67.8	243% (inactive)	-4.6% (inactive)	-4% (inactive)	-1.57% (inactive)	-6.22% (inactive)	1.78% (inactive)	104% (inactive)	0.33 (inactive)	-6% (inactive)	3.18% (inactive)	–
COc1ccc2[nH]c3c(c2c1)CCn1c-3nc2ccccc2c1=O	101% (inactive)	105% (inactive)	104% (inactive)	116% (inactive)	101% (inactive)	48.2	168% (inactive)	2.56% (inactive)	-2% (inactive)	–	10.7% (inactive)	11.4% (inactive)	97.2% (inactive)	-0.12 (inactive)	7% (inactive)	0% (inactive)	95.3% (inactive)
C=C(C)COc1ccc(-c2n[nH]c(C)c2-c2ccc(OC)cc2)c(O)c1	105% (inactive)	111% (inactive)	95.9% (inactive)	112% (inactive)	87.7% (inactive)	58.9	175% (inactive)	-9.57% (inactive)	-3% (inactive)	–	–	-1.12% (inactive)	107% (inactive)	0.75 (active)	10% (inactive)	-9.89% (inactive)	101% (inactive)
COc1ccc(CCN(C)CCCC(C#N)(c2ccc(OC)c(OC)c2)C(C)C)cc1OC (stereo not given)	105% (inactive)	104% (inactive)	98.8% (inactive)	95.4% (inactive)	99.7% (inactive)	63.8	183% (inactive)	2.56% (inactive)	-1% (inactive)	–	53.9% (inactive)	1.25% (inactive)	102% (inactive)	–	2% (inactive)	24% (inactive)	101% (inactive)
